Rows were chosen to be rich in hits. Some 2.2% of all compounds tested hit in one or more screens of this group.
iPSC survival up – hiPSC single-cell survival enhancement; ATPlite luminescence; 100% = ROCK inhibitor wells, 0% = DMSO; 360,000 tested, 0.044% active; survival enhancement, % at 20 µM; AID 602274; in the data active means survival enhancement above about 18%;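 further: cells exposed to compounds for 16 hours before the ATP read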
KKLEB cytotox – reduces viability of KKLEB cystic fibrosis airway cells. 360,000 tested, 0.36% active. activity change (cytotoxicity), % at 5 µM. KKLEB CF airway cells viability, ATPlite luminescence, overnight; active compounds read low; cells stimulated with P. aeruginosa culture filtrate. AID 602141;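 active means corrected activity change at or below -50% at 5 µM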
C8 TRAIL sens – caspase-8 TRAIL sensitization; NB7+C8 cells + TRAIL, ATPlite viability luminescence; inhibition (viability loss, TRAIL sensitization), % at 10 µM; 360,000 tested, 1% active; AID 624354;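 active means compounds causing at least 50% loss of cell viability in the single-dose screen, relative to plate controls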
PPC-1+TRAIL kill – PPC-1 cancer cell killing with TRAIL present; PPC-1 cells + TRAIL, ATPLite viability luminescence; cell killing (% activity), % at 4 µM or 5 µM; 220,000 tested, 0.41% active; AID 1443;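 active means cell killing above 50% in the first pass at 4 µM, then a duplicate retest at 5 µM averaging 50% or more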;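 further: plate controls were cells with TRAIL plus DMSO for no effect and medium-only wells lacking cells for full effect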
HIF-2a block – blocks HIF-2a reporter activity | 786-0 RCC cells HIF-2a reporter, luciferase luminescence, overnight | inhibition, % at 18.8 µM | 360,000 tested, 0.72% active;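 active means inhibition of the luminescence signal of 40% or more relative to plate controls, in a single-dose primary screen at 18.75 µM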
CF NFkB block – inhibitors of cystic fibrosis induced NF-kB; inhibition, % at 5 µM; 360,000 tested, 0.86% active; KKLEB NF-kB-GFP reporter, PAF-induced, GFP fluorescence overnight;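 active means at least 50% inhibition at 5 µM, scaled per plate between neutral and stimulator controls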;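 further: PAF is a Pseudomonas aeruginosa culture filtrate used as stimulus; plate controls were PAF-stimulated DMSO wells for no effect and unstimulated DMSO wells for full effect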
Mdm2 MdmX conf – Mdm2/MdmX (human) interaction inhibition, confirmed; shares compounds with HIF-2a block; SaOS-2 split-luciferase Mdm2/MdmX complementation, luminescence; inhibition, % at 8 µM; 740 tested, 99% active;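 active means mean inhibition of the luminescence signal across two replicates at or above 26 percent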
Target sequence (O15151 whole entry, looked up): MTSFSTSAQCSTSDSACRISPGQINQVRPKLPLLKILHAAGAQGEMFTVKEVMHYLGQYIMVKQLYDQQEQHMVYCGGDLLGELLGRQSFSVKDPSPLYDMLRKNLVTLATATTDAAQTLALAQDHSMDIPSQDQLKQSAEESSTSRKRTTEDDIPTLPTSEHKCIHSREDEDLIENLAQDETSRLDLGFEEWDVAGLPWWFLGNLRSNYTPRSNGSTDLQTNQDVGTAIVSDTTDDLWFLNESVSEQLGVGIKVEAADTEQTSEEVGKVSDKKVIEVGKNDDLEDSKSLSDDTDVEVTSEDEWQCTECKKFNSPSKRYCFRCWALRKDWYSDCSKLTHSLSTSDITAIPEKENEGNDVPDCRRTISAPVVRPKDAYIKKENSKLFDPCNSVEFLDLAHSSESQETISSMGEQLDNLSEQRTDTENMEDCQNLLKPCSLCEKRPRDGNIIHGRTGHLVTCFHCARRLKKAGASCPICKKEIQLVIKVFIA
Target sequence (Q00987 whole entry, looked up): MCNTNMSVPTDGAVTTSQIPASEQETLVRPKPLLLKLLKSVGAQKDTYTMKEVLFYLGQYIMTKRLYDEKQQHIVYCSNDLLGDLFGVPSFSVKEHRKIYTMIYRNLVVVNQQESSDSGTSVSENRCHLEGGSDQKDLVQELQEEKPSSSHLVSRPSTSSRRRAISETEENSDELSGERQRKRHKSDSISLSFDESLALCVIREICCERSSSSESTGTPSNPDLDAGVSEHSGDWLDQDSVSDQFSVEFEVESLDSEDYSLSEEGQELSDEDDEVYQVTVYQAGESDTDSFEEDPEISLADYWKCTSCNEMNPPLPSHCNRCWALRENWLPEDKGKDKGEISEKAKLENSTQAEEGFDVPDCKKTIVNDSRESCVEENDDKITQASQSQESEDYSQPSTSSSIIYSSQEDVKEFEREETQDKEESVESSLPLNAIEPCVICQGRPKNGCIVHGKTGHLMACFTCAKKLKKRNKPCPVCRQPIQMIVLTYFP
HIF-2a inh conf – confirmation of HIF-2a inhibitors. AID 651580. inhibition, % at 18.8 µM. shares compounds with HIF-2a block. 786-0 RCC cells, HIF-2a luciferase reporter luminescence, overnight. 1,800 tested, 56% active;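 active means mean inhibition across four replicates of at least 40 percent at the single tested concentration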
HIF-1a counter – HIF-1a inhibition counter-screen for HIF-2a hits | MiaPaCa-2 HIF-1a luciferase reporter, desferoxamine, overnight | shares compounds with HIF-2a block | inhibition, % at 18.8 µM | AID 651589 | 1,800 tested, 72% active;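 active means mean inhibition of the reporter signal across four replicates at the single tested dose of 50% or more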
Starred values were filed as active, the others as inactive; . = no result given.

SMILES | iPSC survival up | KKLEB cytotox | C8 TRAIL sens | PPC-1+TRAIL kill | HIF-2a block | CF NFkB block | HIF-2a inh conf | HIF-1a counter | others
COC(=O)COc1ccc(-c2nccc(-c3ccccn3)n2)cc1 | -0.3 | 2.1 | 5.6 | . | 70.9* | -5.5 | 91.2* | 63.6*
CC1(C)C(=O)Nc2ccccc2N1C(=O)Cn1ncc(Cl)c(Cl)c1=O | 0.3 | 5.9 | 10.5 | 22.1 | 5.1 | 7.2 | . | . | Mdm2 MdmX conf=57.8*
CN(CC(=O)Nc1cc(Cl)cc(Cl)c1)Cc1cccs1 | 0.5 | 1.3 | 18.3 | . | -0.5 | 3.7 | . | .
COc1cc(/C=N/Nc2nncc3ccccc23)cc(OC)c1OC | -0.1 | -2.3 | 30.8 | . | -313.0 | 6.6 | . | .
Cn1ncc2c(O/N=C(\N)c3ccc(C(F)(F)F)cc3)ncnc21 | -0.7 | -1.5 | 95.4* | 14.3 | 93.9* | 7.1 | -13.2 | -51.4
O=C(CN(Cc1ccccc1)C(=O)CCC(=O)Nc1ccccn1)NCc1ccc(F)cc1 | 0.0 | -0.4 | -17.7 | . | 5.3 | -3.3 | . | .
COc1ccccc1C(=O)N1CCN(Cc2ccc3c(c2)OCO3)CC1 | 0.1 | -9.2 | 7.8 | 6.3 | 29.0 | 15.3 | . | .
CC(C)(C)C1C/C(=C/c2ccccn2)C(=O)/C(=C/c2ccccn2)C1 (configuration not stated) | 8.5 | -52.9* | 15.4 | 37.5 | 95.8* | 88.7* | . | . | Mdm2 MdmX conf=103.0*
CN(C(=O)CN1C(=O)c2ccccc2S1(=O)=O)C1CCCCC1 | -2.2 | 11.8 | -17.2 | . | -67.2 | 8.3 | . | .
O=C(COC(=O)c1ccc[nH]c1=O)Nc1ccc(N2CCCCC2)cc1 | -0.4 | 0.0 | 29.4 | . | 90.8* | -1.3 | 95.1* | 74.1*
CC1CCc2c(sc3nc(C(C)(C)C)nc(N4CCN(C(=O)CCl)CC4)c23)C1 (configuration not stated) | 0.3 | -92.3* | 94.3* | . | 42.5* | 96.6* | 33.3 | 105.9*
CC(=O)c1cccc(NC(=O)Nc2ccccc2)c1 | -0.6 | 4.8 | 4.1 | . | -162.6 | -9.7 | . | .
O=C(NCc1ccco1)C(=O)c1cn(CC(=O)N2CCCCC2)c2ccccc12 | -0.4 | -1.1 | 5.4 | 13.7 | 6.5 | -3.9 | . | .
CC(=O)Nc1sc2c(c1-c1nc3ccccc3s1)CN(C(C)C)CC2 | -4.7 | -44.3 | 53.6* | . | 8.6 | -83.0 | . | . | Mdm2 MdmX conf=102.7*
CCN(CC)S(=O)(=O)c1ccc(NN=c2c(=O)c3ccccc3c2=O)cc1 | 0.6 | 0.0 | 6.3 | 13.4 | -2.6 | 7.9 | . | .
COc1ccc(CNC(=O)c2ccc(-c3ccccc3)cc2)cc1 | -3.5 | 1.5 | -6.2 | -9.8 | -185.4 | 4.7 | . | .
O=C(c1cccs1)N1CCN=C1SCc1ccc(F)cc1 | 1.8 | 0.8 | 11.5 | 29.9 | 52.0* | -7.7 | -31.7 | 17.5
COc1cc(NS(=O)(=O)c2ccc(C)cc2)c2ncccc2c1 | 0.4 | -3.5 | 15.6 | 27.8 | 18.0 | 47.6 | . | .
CC(C)(C)c1ccc(C(=O)O/N=C(\N)c2ccccc2)cc1 | -0.4 | -11.9 | 92.6* | . | 71.5* | 2.8 | 87.4* | 86.8*
O=C(CCCOc1ccc(Cl)cc1Cl)NCCc1ccccn1 | 0.2 | -4.3 | 12.3 | . | 58.9* | 3.2 | 57.3* | 79.7*
CNC[C@@H](CC1CCCCC1)NC[C@H](CC(C)C)NCCc1cccc(C(F)(F)F)c1 | -2.6 | -72.0* | 92.2* | . | 32.0 | 49.6 | . | . | Mdm2 MdmX conf=103.2*
Cc1c(C(=O)NNC(=O)c2cccnc2)cccc1[N+](=O)[O-] | 0.2 | 16.6 | -7.5 | . | 6.6 | 2.4 | . | .
Cc1ccc(CS(=O)(=O)c2ncc(Cl)c(C(=O)Nc3nnc(C(C)C)s3)n2)cc1 | -0.2 | -86.1* | 82.8* | . | 76.4* | 85.3* | 88.1* | 106.4*
NC(=O)c1cc(S(=O)(=O)NCc2ccc(Br)cc2)cs1 | -0.1 | 7.6 | -18.4 | . | 13.2 | -13.1 | . | .
O=C(c1ccc(Cl)cc1)N1CCCCC(Sc2nnc(-c3ccc4c(c3)OCO4)o2)C1=O (configuration not stated) | -2.3 | -10.0 | 68.7* | 47.7 | 63.9* | -5.5 | 82.6* | 67.7*
SMILES | iPSC survival up | KKLEB cytotox | C8 TRAIL sens | PPC-1+TRAIL kill | HIF-2a block | CF NFkB block | HIF-2a inh conf | HIF-1a counter | others
Cc1ccc(NC(=O)c2cc(CC(C)C)nc3ccccc23)cc1 | -0.6 | -19.0 | 2.9 | . | 17.6 | -16.6 | . | . | Mdm2 MdmX conf=93.7*
O=C(NNC(=S)NCc1ccco1)c1ccc(S(=O)(=O)N2CCOCC2)cc1 | -0.8 | -3.8 | -9.5 | 6.3 | 19.1 | -2.1 | . | .
Cc1ccc(C2C3=C(CC(C)(C)CC3=O)N=C3c4ccccc4C(=O)C32)cc1 (configuration not stated) | 0.7 | -2.6 | -9.6 | 3.8 | 29.9 | 23.7 | . | .
Cc1ccccc1-n1nnnc1Sc1nnnn1-c1ccccc1 | -5.6 | -69.4* | 55.1* | 9.3 | 49.0* | 77.6* | -14.6 | 100.3* | Mdm2 MdmX conf=103.7*
COc1ccc(C(=O)OCC(=O)Nc2ccc3c(c2)OCO3)cc1S(=O)(=O)N1CCOCC1 | 0.8 | 7.6 | -28.5 | . | 1.4 | 6.7 | . | .
Cc1cc(C)n2cc(CSc3ncn[nH]3)nc2n1 | 0.6 | -4.9 | 4.4 | 19.5 | 12.9 | 4.8 | . | .
O=S(=O)(c1ccccc1)c1ncc(C(F)(F)F)cc1Cl | -1.9 | -85.5* | 3.1 | -0.3 | 96.2* | 88.7* | 3.8 | 13.5
CN(C(=O)c1ccc(OC2CCN(CCc3ccccc3)CC2)cc1)C1CCCCC1 | -0.5 | -8.1 | 2.0 | . | -21.3 | 12.8 | . | .
CCc1ccc(CNC(=O)C2CCCN(c3nnc(C)c4c(C)n(-c5ccccc5)nc34)C2)cc1 (configuration not stated) | 1.4 | -11.9 | 31.3 | . | 2.6 | 4.1 | . | .
CN(C)c1nc(Nc2ccccc2)nc(N(C)C)n1 | -2.6 | -2.4 | -12.1 | 18.7 | -13.7 | 9.3 | . | .
CCc1ccccc1N(C(=O)c1snc(C(N)=O)c1N)C(C(=O)NCC1CCCO1)c1c[nH]c2ccccc12 (configuration not stated) | 0.4 | 13.4 | -6.5 | . | 37.6 | -4.4 | . | .
COc1ccc(C(=O)C(=NNc2ccccc2)c2ccc(OC)cc2)cc1 | 5.2 | -0.7 | -9.2 | . | -44.5 | -4.1 | . | .
COC(=O)c1c[nH]c(=S)n1Cc1ccccc1 | -0.9 | 3.5 | -3.3 | . | 6.2 | 19.2 | . | .

Screening data deposited in PubChem by Sanford-Burnham Center for Chemical Genomics.
